As usually defined, the inhibition is the change of the read-out against control, counted positive when it falls.

The campaign covered roughly 340,000 compounds. About 1,700 (0.5%) were called active. The sample as a whole holds a higher share of actives than the screen did. Unmarked numbers belong to inactive results. No stated cut-off is given here; in the data, active means inhibition above about 36%; inactive means the rest.

In this experiment the target is Serine protease HTRA1 (Homo sapiens) (UniProt Q92743). Description: HTRA1 serine protease inhibitors, primary screen, biochemical, fluorescence polarization, HTS (AID 504803).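 Further: 0% = enzyme with DMSO and 100% = wells lacking enzyme.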 The conditions noted are these: recombinant HTRA1, FP-rhodamine activity-based probe, at 5.96 µM, stronger effect = higher value.
Serine protease HTRA1 (Homo sapiens), sequence (Q92743 whole entry, looked up): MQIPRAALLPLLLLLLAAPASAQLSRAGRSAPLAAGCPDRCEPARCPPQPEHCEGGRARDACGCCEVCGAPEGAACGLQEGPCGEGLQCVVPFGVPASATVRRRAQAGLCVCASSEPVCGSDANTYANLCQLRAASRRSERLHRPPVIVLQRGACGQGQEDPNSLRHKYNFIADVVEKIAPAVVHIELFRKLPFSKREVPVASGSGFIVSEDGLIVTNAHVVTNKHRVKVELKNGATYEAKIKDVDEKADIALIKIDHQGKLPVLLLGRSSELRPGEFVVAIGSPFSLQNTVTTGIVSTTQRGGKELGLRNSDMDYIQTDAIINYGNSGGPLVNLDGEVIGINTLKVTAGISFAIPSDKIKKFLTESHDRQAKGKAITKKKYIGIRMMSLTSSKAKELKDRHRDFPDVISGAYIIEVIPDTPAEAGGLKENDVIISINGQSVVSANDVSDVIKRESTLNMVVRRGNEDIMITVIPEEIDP
On to `O=C(NCc1nnnn1-c1ccc(Cl)cc1)c1ccc([N+](=O)[O-])o1`, for which the inhibition is 2.97%.

With `O=C(NN=Cc1ccccc1O)NN=Cc1ccccc1O`, the inhibition was 25.9%.

Take `COc1ccc(CN2C(=O)C(CC(=O)NCCCCc3ccccc3)CC(C(=O)N3CCOCC3)=C2C)cc1` (stereo unspecified): the inhibition is 5.2%.

For the compound `Cc1cc([N+](=O)[O-])ccc1NS(=O)(=O)c1ccccc1`, the inhibition was -0.9%.

Regarding `C=C(C)CNC(=S)N/N=C/c1ccccc1OCC(=O)O`, the inhibition is 4.14%.

`O=C(CN1CCN(Cc2ccccc2)CC1)NC(c1ccccc1)c1ccccc1`: the inhibition is -2.99%.

As to `Nc1cc(=O)c2[nH]cnc2[nH]1`, the inhibition was -44.6%.

As to `Cc1cc(Cl)ccc1C(=O)C1CCCN(C(=O)c2ccc3c(c2)OCO3)C1` (stereo unspecified), the inhibition was -4.58%.

Regarding `COc1ccc(N2CCN(C3CC(=O)N(c4ccc5c(c4)OCCO5)C3=O)CC2)cc1` (stereo unspecified), the inhibition is 4.17%.

`CN1OC[C@@H]2CN[C@H](c3ccc(-c4ccccc4)cc3)C[C@@H]21`: the inhibition was -1.81%.

With `O=C(NN=Cc1ccc2c(c1)CCC2)c1ccccc1O`, the inhibition is -0.46%.

On to `CN1CCN(c2ccncc2S(=O)(=O)N2CCCC2)CC1`, for which the inhibition was 3.56%.

`CCOC(=O)C1CCN(C(=O)c2ccc3c(=O)n4nc(Nc5ccccc5CC)sc4nc3c2)CC1`: the inhibition was -34.2%.

In the case of `O=[N+]([O-])c1cc(Cl)cc(/C=N/NC(=S)Nc2cc(S(=O)(=O)N3CCOCC3)ccc2Cl)c1O`, the inhibition was 45.7% (active).

For `CCOC(=O)C=Cc1ccc(C(=O)OCC)[nH]1`, the inhibition was 0.68%.

For the compound `C[C@H]1CN([C@@H](C)CO)C(=O)CCCn2cc(nn2)CO[C@@H]1CN(C)C(=O)Nc1ccccc1`, the inhibition was 2.55%.

Regarding `CNC(=O)c1ccc(CN(C)C(=O)c2cc(C3CC3)nc3c2cnn3C(C)C)cc1`, the inhibition is -4.2%.

Turning to `CC(C)/C=N/NC(=O)c1cc(Br)ccc1O`, the inhibition is 6.13%.

With `Cc1ccn(CC(=O)NC2CCCN(Cc3ccccc3F)C2)n1` (stereo unspecified), the inhibition is 0.25%.

Turning to `Cc1cc(-c2csc(N)n2)c(C)n1-c1ccccc1`, the inhibition is 52.5% (active).

Regarding `CCOC(=O)C(=Cc1ccccc1)C(=O)c1ccccc1`, the inhibition is -10%.

For `O=C1OCCC1=COCCCCOC=C1CCOC1=O`, the inhibition was -3.04%.

As to `Cc1c(CC(=O)N2CCN(C(=O)C3COc4ccccc4O3)CC2)c(=O)oc2c(O)c(O)ccc12` (stereo unspecified), the inhibition is 51.5% (active).

As to `COc1ccc(NS(=O)(=O)c2cc(NC(=O)CC(=O)c3ccc([N+](=O)[O-])cc3)ccc2C)cc1`, the inhibition is 45.4% (active).

With `CNC(=S)NNC(=O)c1cccn(Cc2ccccc2)c1=O`, the inhibition is 3.18%.

`COc1ncnc2c1ncn2CCCNCCN1CCOCC1`: the inhibition is 0.71%.

As for `Cc1ccc(Nc2nc(Cl)c(C=O)s2)cc1`, the inhibition was -8.62%.

As for `Cc1ccc(/C=N/NC(=O)c2cc3ccccc3cc2O)o1`, the inhibition was 50.2% (active).

Take `COCCNC(=O)/C(C#N)=C/c1cccc(OCc2ccccc2)c1`: the inhibition was -21.2%.

As for `Cc1ccc(Nc2nc(-c3ccc(O)cc3O)cs2)nc1`, the inhibition is 37.1% (active).

For `O=C(Nc1ccc(OC(F)(F)F)cc1)c1ccc2c(c1)no[n+]2[O-]`, the inhibition was 42.3% (active).

For the compound `COc1ccc(N)cc1NC(=O)CN1CCOCC1`, the inhibition was -3.64%.

`C#Cc1cc(N2CCN(C(=O)c3ccoc3)CC2)n2nc(-c3cccc(Cl)c3)cc2n1`: the inhibition is -68.2%.

On to `COc1cc(O)c2c(=O)c3c(O)c(O)ccc3oc2c1OC`, for which the inhibition was 53.9% (active).

Take `NNc1cccc(C=Cc2ccccc2)cc1=O`: the inhibition was 61.4% (active).

In the case of `C#CCN(C[C@@H]1[C@@H](OC(=O)NC2CC2)[C@@H](OC(=O)NC2CC2)Cn2c(=O)ccc(=O)n21)S(=O)(=O)c1ccc(C)cc1`, the inhibition was -1.46%.

On to `COc1ccccc1-c1n[nH]nc1C1=CC(=O)CC(C)(C)C1`, for which the inhibition was 3.87%.

As to `C[C@@H]1CN([C@H](C)CO)C(=O)CCCn2cc(nn2)CO[C@H]1CN(C)S(=O)(=O)c1ccc(Oc2ccccc2)nc1`, the inhibition is 5.67%.

For `CCc1nc2c(=O)[nH]cnc2o1`, the inhibition was 5.91%.

Take `COc1ccc(Cl)cc1S(=O)(=O)N1CCN(CC(=O)C(C)(C)C)CC1`: the inhibition was 4.3%.

For the compound `Cc1cc(-c2csc(N)n2)c(C)n1Cc1ccccc1`, the inhibition was 37.6% (active).

As for `CCN(CC)c1ccc(/C=N/NC(=O)c2cnccn2)c(O)c1`, the inhibition was 11.4%.

On to `CCOC(=O)C[C@H]1c2ccc(C(F)(F)F)cc2S(=O)(=O)N1c1ccccc1`, for which the inhibition was -13.4%.

Consider `CCOC(=O)C1Nc2ccc(C(F)(F)F)cc2C2C=CCC12` (stereo unspecified), for which the inhibition was 41.7% (active).

As to `Nc1ccccc1-c1nc2ccncc2[nH]1`, the inhibition is -6.2%.

For `O=C(Nc1cc(S(=O)(=O)N2CCOCC2)ccc1Cl)c1cc(=O)c2ccccc2o1`, the inhibition was -4.07%.

For the compound `O=C(N/N=C/c1sc(N2CCCCC2)nc1-c1cccs1)c1cccnc1`, the inhibition was 40.5% (active).

For the compound `CC(=O)Nc1ccc(S(=O)(=O)Nc2ccc(N3CCCCC3)cc2)cc1`, the inhibition is 52.4% (active).

In the case of `COc1ccc(NC(=O)N(C)C[C@H]2Oc3ncc(C#C[C@@H](C)O)cc3C(=O)N([C@H](C)CO)C[C@H]2C)cc1`, the inhibition is 6%.

For the compound `Cc1ccc(/C=N/NC(=S)NC2CCCCC2)o1`, the inhibition was 5.44%.

As to `CCC(CO)Oc1cc(NC(=O)c2ccc(Cl)cc2)c2ncn(C(C)C)c2c1` (stereo unspecified), the inhibition was 6.4%.

`COc1ccc(C(=O)Nc2cccc(/C=C(/CCC(=O)O)c3nc4ccccc4s3)c2)cc1`: the inhibition is -96.2%.

For the compound `COc1ccc(CN2C(=O)C(CC(=O)NC3CCCCC3)CC(C(=O)N3CCOCC3)=C2C)cc1` (stereo unspecified), the inhibition was 9.07%.

Consider `CCN(CC)C(=O)C1=C(C)N(Cc2ccc(C(C)(C)C)cc2)C(=O)C(CC(=O)NCc2cccc3ccccc23)C1` (stereo unspecified), for which the inhibition was -39.3%.

With `c1ccc(CNCc2ccc(CNCc3ccccc3)cc2)cc1`, the inhibition is 2.32%.

With `O=C(N/N=C\c1cccnc1)c1cc(-c2ccccc2)nc2c(Cl)cccc12`, the inhibition was -44%.

(Values after PubChem BioAssay AID504803 (The Scripps Research Institute Molecular Screening Center, 2011).)
